# In the supplement of paper PMC6555819:
# What was measured:
# Test in all cases: PBM binding z-score (relative to random genomic background probes); higher = stronger binding; sequences stand for … in GC…GCGATTGACAGCGTAGAATGAAGG
# [1] = tested on: FXR:RXRa (NR concentration 270 nM, RXRa partner concentration 90 nM)
# How it was run: (§1)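 Binding buffer was PBS pH 7.4 with 2% milk, 0.02% Triton X-100, 1 mM DTT, 0.2 mg/mL BSA and 0.4 mg/ml salmon testes DNA. In it, ligand-free nuclear receptor dimers were incubated 1 h on custom Agilent 4×180K protein-binding microarrays carrying double-stranded probes. Antibodies against each partner (one per run) detected binding, and z-scores were calculated against random background probes after regression normalization of scanned fluorescence.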
# [2] = tested on: LXRa:RXRa (NR concentration 270 nM, RXRa partner concentration 90 nM)
# How it was run: as §1
# [3] = tested on: LXRa homodimer (NR concentration 270 nM)
# How it was run: as §1
# [4] = tested on: LXRb:RXRa (NR concentration 270 nM, RXRa partner concentration 90 nM)
# How it was run: as §1
# [5] = tested on: LXRb homodimer (NR concentration 270 nM)
# How it was run: as §1
# [6] = tested on: PPARa:RXRa (NR concentration 270 nM, RXRa partner concentration 90 nM)
# How it was run: as §1
# [7] = tested on: PPARg:RXRa (NR concentration 180 nM, RXRa partner concentration 90 nM)
# How it was run: as §1
# [8] = tested on: PPARg:RXRa 270nM:90nM, anti-RXR (NR concentration 270 nM, RXRa partner concentration 90 nM)
# How it was run: as §1
# [9] = tested on: PPARg:RXRa 30nM:10nM, anti-RXR (NR concentration 30 nM, RXRa partner concentration 10 nM)
# How it was run: as §1
# [10] = tested on: PPARg:RXRa 90nM:30nM, anti-RXR (NR concentration 90 nM, RXRa partner concentration 30 nM)
# How it was run: as §1
# [11] = tested on: PPARg:RXRa DBDmut IVT, anti-RXR (DBD mutation: RXRa K156A/R161A, NR concentration 270 nM, RXRa partner concentration 90 nM)
# How it was run: as §1
# [12] = tested on: PPARg:RXRa IVT, anti-PPARg (NR concentration 270 nM, RXRa partner concentration 90 nM)
# How it was run: as §1
# [13] = tested on: PPARg DBDmut IVT, anti-PPARg (DBD mutation: PPARg1 K132A/R137A, NR concentration 270 nM)
# How it was run: as §1
# [14] = tested on: PPARg homodimer (NR concentration 180 nM)
# How it was run: as §1
# [15] = tested on: PXR:RXRa (NR concentration 270 nM, RXRa partner concentration 90 nM)
# How it was run: as §1
# [16] = tested on: PXR homodimer (NR concentration 270 nM)
# How it was run: as §1
# [17] = tested on: RARa:RXR (NR concentration 270 nM, RXRa partner concentration 90 nM)
# How it was run: as §1
# [18] = tested on: RARa homodimer (NR concentration 270 nM)
# How it was run: as §1
# [19] = tested on: RARb:RXRa (NR concentration 270 nM, RXRa partner concentration 90 nM)
# How it was run: as §1
# [20] = tested on: PPARg DBDmut:RXRa IVT, anti-PPARg (DBD mutation: PPARg1 K132A/R137A, NR concentration 270 nM, RXRa partner concentration 90 nM)
# How it was run: as §1
sequence,measurement,setting,value
ATATGTAGGTTAGGGTCCTTCAGAAAGTAGGGAA,PBM binding z-score,[1],0.884
same,PBM binding z-score,[2],0.754
same,PBM binding z-score,[3],0.168
same,PBM binding z-score,[4],1.21
same,PBM binding z-score,[5],0.702
same,PBM binding z-score,[6],3.14
same,PBM binding z-score,[7],4.35
same,PBM binding z-score,[8],3.79
same,PBM binding z-score,[9],1.56
same,PBM binding z-score,[10],2.95
same,PBM binding z-score,[11],6.21
same,PBM binding z-score,[12],6.11
same,PBM binding z-score,[13],1.93
same,PBM binding z-score,[14],1.37
same,PBM binding z-score,[15],0.573
same,PBM binding z-score,[16],0.477
same,PBM binding z-score,[17],0.72
same,PBM binding z-score,[18],0.953
same,PBM binding z-score,[19],1.03
CTCGAAAGGTCGTGCTCAGGTGAGTACACCAAAC,PBM binding z-score,[1],5.63
same,PBM binding z-score,[2],3.63
same,PBM binding z-score,[3],0.149
same,PBM binding z-score,[4],3.14
same,PBM binding z-score,[5],0.685
same,PBM binding z-score,[6],4.94
same,PBM binding z-score,[7],3.11
same,PBM binding z-score,[8],4.4
same,PBM binding z-score,[9],1.61
same,PBM binding z-score,[10],2.91
same,PBM binding z-score,[11],1.21
same,PBM binding z-score,[12],2.09
same,PBM binding z-score,[20],1.56
same,PBM binding z-score,[13],1.04
same,PBM binding z-score,[14],2.94
same,PBM binding z-score,[16],0.541
same,PBM binding z-score,[17],4.67
same,PBM binding z-score,[18],0.374
same,PBM binding z-score,[19],4.05
GATACAAGGTCAGCTAGAGGCCAGAGTATGGAAA,PBM binding z-score,[1],5.51
same,PBM binding z-score,[2],3.77
same,PBM binding z-score,[3],0.325
same,PBM binding z-score,[4],2.78
same,PBM binding z-score,[5],-0.103
same,PBM binding z-score,[6],4.53
same,PBM binding z-score,[7],3.95
same,PBM binding z-score,[8],3.5
same,PBM binding z-score,[9],1.23
same,PBM binding z-score,[10],2.18
same,PBM binding z-score,[11],2.56
same,PBM binding z-score,[12],3.25
same,PBM binding z-score,[20],0.75
same,PBM binding z-score,[13],0.155
same,PBM binding z-score,[14],3.37
same,PBM binding z-score,[16],0.19
same,PBM binding z-score,[17],4.64
same,PBM binding z-score,[18],1.06
same,PBM binding z-score,[19],5.05
CGAACTAGGTCACCAGGACAGTCAAGAGGTTGGA,PBM binding z-score,[1],4.17
same,PBM binding z-score,[2],2.7
same,PBM binding z-score,[3],0.267
same,PBM binding z-score,[4],1.86
same,PBM binding z-score,[5],-0.431
same,PBM binding z-score,[6],5.16
same,PBM binding z-score,[7],8.84
same,PBM binding z-score,[8],6.8
same,PBM binding z-score,[9],4.63
same,PBM binding z-score,[10],6.37
same,PBM binding z-score,[11],8.33
same,PBM binding z-score,[12],8.73
same,PBM binding z-score,[13],2.35
same,PBM binding z-score,[14],2.43
same,PBM binding z-score,[15],1.51
same,PBM binding z-score,[16],0.0182
same,PBM binding z-score,[17],2.72
same,PBM binding z-score,[18],0.536
same,PBM binding z-score,[19],4.28
CTCGAAAGGTCGTGCTTAGGTGAGTATACCAAAC,PBM binding z-score,[1],4.83
same,PBM binding z-score,[2],3.99
same,PBM binding z-score,[3],0.372
same,PBM binding z-score,[4],3.46
same,PBM binding z-score,[5],0.121
same,PBM binding z-score,[6],4.98
same,PBM binding z-score,[7],2.86
same,PBM binding z-score,[8],4.3
same,PBM binding z-score,[9],1.12
same,PBM binding z-score,[10],2.98
same,PBM binding z-score,[11],1
same,PBM binding z-score,[12],1.93
same,PBM binding z-score,[20],0.335
same,PBM binding z-score,[13],0.228
same,PBM binding z-score,[14],2.19
same,PBM binding z-score,[16],0.515
same,PBM binding z-score,[17],4.22
same,PBM binding z-score,[18],0.262
same,PBM binding z-score,[19],3.72
GATACAGGGGCAAGGCCAGAGTACGCGTATTGAT,PBM binding z-score,[1],-0.0183
same,PBM binding z-score,[2],-0.167
same,PBM binding z-score,[3],-0.13
same,PBM binding z-score,[4],0.382
same,PBM binding z-score,[5],-0.692
same,PBM binding z-score,[6],0.546
same,PBM binding z-score,[7],0.875
same,PBM binding z-score,[8],0.31
same,PBM binding z-score,[9],0.0579
same,PBM binding z-score,[10],0.23
same,PBM binding z-score,[11],0.794
same,PBM binding z-score,[12],0.691
same,PBM binding z-score,[20],-0.76
same,PBM binding z-score,[13],-0.28
same,PBM binding z-score,[14],0.334
same,PBM binding z-score,[16],0.0474
same,PBM binding z-score,[17],0.0151
same,PBM binding z-score,[18],-0.216
same,PBM binding z-score,[19],1.65
CTCCAAAGGTCGGTTGAGGTGAGTATACGGATAA,PBM binding z-score,[1],2.49
same,PBM binding z-score,[2],1.93
same,PBM binding z-score,[3],-0.152
same,PBM binding z-score,[4],1.71
same,PBM binding z-score,[5],-0.00126
same,PBM binding z-score,[6],2.95
same,PBM binding z-score,[7],1.01
same,PBM binding z-score,[8],1.64
same,PBM binding z-score,[9],0.12
same,PBM binding z-score,[10],0.875
same,PBM binding z-score,[11],0.32
same,PBM binding z-score,[12],1.01
same,PBM binding z-score,[20],0.267
same,PBM binding z-score,[13],-0.816
same,PBM binding z-score,[14],1.53
same,PBM binding z-score,[16],0.251
same,PBM binding z-score,[17],2.58
same,PBM binding z-score,[18],-0.204
same,PBM binding z-score,[19],3.18
